Inconclusive results are not listed. Values without a mark were called inactive. The source made the active and inactive calls. Calls follow the shape of the dose curve; as a rule, active = well fitted inhibition curve with a large enough effect; inconclusive = small, poorly fitted or top-dose-only effect; inactive = flat fitted curve, though single readings scatter.
Each compound was assayed against Luciferin 4-monooxygenase (Photinus pyralis) (UniProt P08659) (assay: FLuc inhibitory activity for the follow-up compounds in a biochemical assay with 1mM D-luciferin). Details: purified FLuc, luminescence; series mostly up to 57.5 µM; activity change, negative = inhibition: at the top concentration.
Luciferin 4-monooxygenase (Photinus pyralis), sequence (P08659 whole entry, looked up): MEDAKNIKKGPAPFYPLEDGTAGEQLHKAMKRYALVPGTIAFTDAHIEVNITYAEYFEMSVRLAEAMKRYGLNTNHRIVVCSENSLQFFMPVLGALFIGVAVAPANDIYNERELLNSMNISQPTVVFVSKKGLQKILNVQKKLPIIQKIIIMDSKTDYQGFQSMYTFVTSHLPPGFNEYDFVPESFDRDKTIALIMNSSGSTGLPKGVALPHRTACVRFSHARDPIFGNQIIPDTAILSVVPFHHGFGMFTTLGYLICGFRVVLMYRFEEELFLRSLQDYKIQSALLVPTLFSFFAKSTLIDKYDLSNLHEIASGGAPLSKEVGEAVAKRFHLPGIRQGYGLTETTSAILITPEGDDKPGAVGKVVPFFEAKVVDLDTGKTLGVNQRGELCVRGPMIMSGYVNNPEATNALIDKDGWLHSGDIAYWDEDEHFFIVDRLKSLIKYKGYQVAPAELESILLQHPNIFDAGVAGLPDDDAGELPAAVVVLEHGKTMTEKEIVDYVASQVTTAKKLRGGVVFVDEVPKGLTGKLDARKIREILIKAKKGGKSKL
Description: NCGC Assay Overview: Firefly (Photinus pyralis) luciferase is one of the most commonly used transcriptional reporters. It is considered one of the more dynamically responsive reporters - that is, responsive to changes in reporter transcription - as it requires no post-translational modifications and is enzymatically active directly after protein synthesis (Wood, 1998). With no endogenous expression in mammalian cells and without the requirement of external excitation, it offers very little background signal, thus generally providing excellent signal to background for most assays. Previous profiling work to determine the prevalence of compounds that affect FLuc enzymatic activity (PubChem AID 411) identified that ~3% of the MLSMR library (then at ~72K) inhibited FLuc. […] Of the compounds identified in this profile that inhibited FLuc, 151 compounds were selected for further analysis, in an effort to better understand their mode of inhibiting FLuc. The assay described here was to determine the activity of the compounds in a FLuc assay that contained a KM concentration of ATP and a high concentration (1mM) of D-luciferin.
NCGC Assay Protocol Summary: Reagents: 50mM Tris acetate, pH 7.5; 10mM Mg acetate; 1mM D-luciferin (Sigma #L9504); 10uM ATP; 0.01% Tween-20; 0.05% BSA; 10nM P. pyralis luciferase (Sigma #L9506) Control compounds used were two known firefly luciferase inhibitors (3-(5-(3-chlorophenyl)-1,2,4-oxadiazol-3-yl)benzoic acid and 5-(2-fluorophenyl)-3-phenyl-1,2,4-oxadiazole), and DMSO. Three microliters containing firefly luciferase substrates in buffer (final concentrations: 50mM Tris acetate, pH 7.5, 10mM Mg acetate, 0.01% Tween-20, 0.05% BSA, 1mM D-luciferin, 10uM ATP) are dispensed into each well of a Greiner white, solid-bottom 1536-well format plate using a flying reagent dispenser (FRD). These assay plates were then treated with 23nL of compound or DMSO using a Kalypsys pin tool, which allows for delivery of a 12-point intraplate titration of each compound to the assay plate (quantitative HTS), with a final compound concentrations ranging from approximately ~60uM to 0.3nM. One microliter of firefly luciferase in […] Tris-acetate buffer was then delivered by FRD to each well for a final enzyme concentration of 10nM. Luciferase activity was then measured using a ViewLux CCD imager (PerkinElmer), with an average exposure time of 2-30 seconds (2X binning, medium/high gain).

SMILES	Potency	activity change, negative = inhibition
O=C(Nc1ccccc1C(=O)O)c1ccc(NC(=O)C2CCCCC2)cc1	16.3 µM (active)	–
Cc1c(C)c2ccc(OCC(=O)Nc3ccccn3)c(C)c2oc1=O	0.0919 µM (active)	–
O=C(Nc1ccccc1C(=O)Nc1ccccc1C(=O)O)c1ccccc1	20.6 µM (active)	–
Cc1ccc(C(=O)Nc2cccc(C(=O)O)c2)cc1S(=O)(=O)N1CCCC1	4.61 µM (active)	–
Cc1ccc2nc(-c3ccc(NC(=O)CN4CCN(C(=O)c5ccco5)CC4)cc3)sc2c1	14.6 µM (active)	–
O=C(Nc1ccccc1C(=O)O)c1cccc(NC(=O)c2ccccc2Cl)c1	36.6 µM (active)	–
COc1ccc2nc(NC(=O)c3ccc(S(=O)(=O)N4CCCC(C)C4)cc3)sc2c1 (stereo not given)	–	-1.24%
Cc1c(NC(=O)c2cc(-n3cnnc3)ccc2Cl)cccc1-c1nc2ccccc2s1	0.919 µM (active)	–
CC(C)(C)NC(=O)c1ccccc1-c1nc2ccccc2s1	–	-9.2%
COc1ccc(-c2nc3ccccc3s2)cc1NC(=O)c1ccc(F)cc1	–	2.39%
COc1ccc(C(=O)Nc2cccc(C(=O)O)c2)cc1S(=O)(=O)N1CCCC1	–	-20.1%
COc1ccc(C(=O)Nc2ccccc2-c2nc3ccccc3s2)c(OC)c1	–	-4.07%
O=C(Nc1ccccc1C(=O)O)c1ccc(NC(=O)C2CC2)cc1	4.11 µM (active)	–
Cc1ccc(C(=O)O/N=C(\N)c2ccccn2)cc1	0.183 µM (active)	–
O=C(Nc1c(Cl)cc(Cl)cc1-c1nc2ccccc2s1)c1ccc(Br)o1	–	-2.74%
O=C(O)c1cccc(NC(=O)c2ccccc2NC(=O)c2ccco2)c1	–	-17.2%
CCOc1ccc(C(=O)Nc2ccccc2C(=O)O)cc1	3.66 µM (active)	–
O=C(Nc1ccccc1C(=O)O)c1cccc(S(=O)(=O)Nc2ccc(Br)cc2)c1	–	-16.9%
Cc1ccc(NS(=O)(=O)c2ccc(Cl)c(C(=O)Nc3cccc(C(=O)O)c3)c2)cc1	–	-7.82%
Cc1ccc(S(=O)(=O)N2CCN(C(=O)c3ccccc3-c3nc4ccccc4s3)CC2)c(C)c1	–	-5.01%

SMILES	Potency	activity change, negative = inhibition
COc1ccc(C(=O)Nc2ccccc2C(=O)Nc2ccc(C(=O)O)cc2)cc1	8.19 µM (active)	–
COc1ccccc1C(=O)Nc1ccc(C(=O)O)cc1	–	-21.2%
COc1cc(OC)cc(-c2nc3ccccc3s2)c1	18.3 µM (active)	–
O=C(Nc1ccccc1-c1nc2ccccc2s1)c1ccc(Br)o1	–	-0.997%
Cc1c(NC(=O)c2cccs2)cccc1-c1nc2ccccc2s1	14.6 µM (active)	–
COc1cc(OC)cc(C(=O)Nc2ccc(-c3nc4ccccc4s3)c(C)c2)c1	–	-10.4%
COc1cc(C(=O)Nc2cc(C)c(O)c(-c3nc4ccccc4s3)c2)cc(OC)c1OC	–	7.61%
CCOc1ccc2nc(NC(=O)Cc3cccs3)sc2c1	18.3 µM (active)	–
O=C(Nc1ccc(Cl)cc1-c1nc2ccccc2s1)c1ccco1	–	-9.53%
COc1ccc2nc(NC(=O)C3CCN(S(=O)(=O)c4cccnc4)CC3)sc2c1	–	-3.84%
COc1ccc2nc(NC(=O)CCc3ccc(OC)c(OC)c3)sc2c1	–	-15.1%
COc1ccc(C(=O)Nc2ccccc2C(=O)N/N=C/c2ccc(O)c(OC)c2)cc1	0.0103 µM (active)	–
Nc1ccc(C(=O)Nc2ccccc2C(=O)O)cc1	20.6 µM (active)	–
Cc1c(NS(C)(=O)=O)cccc1-c1nc2ccccc2s1	16.3 µM (active)	–
COc1ccc(CC(=O)Nc2ccc(-c3nc4ccccc4s3)c(C)c2)cc1	–	-11.1%
CC(C)c1ccc(C(=O)Nc2ccc(-c3nc4ccccc4s3)c(Cl)c2)cc1	–	-7.4%
CCOc1ccc(C(=O)Nc2cccc(C(=O)O)c2)cc1Cl	6.51 µM (active)	–
C/C(=N\NC(=O)c1ccccc1NC(=O)c1ccc(Cl)cc1)c1ccncc1	0.0517 µM (active)	–
O=C(O)c1ccc(NC(=O)c2cccc(NC(=O)c3cccs3)c2)cc1	32.6 µM (active)	–
O=C(O)c1cccc(NC(=O)c2cccc(S(=O)(=O)N3CCc4ccccc43)c2)c1	–	-14.4%
